# Reference: article PMC7862700, “An all-to-all approach to the identification of sequence-specific readers for epigenetic DNA modifications on cytosine”
# Columns and labels:
# Assay in all cases: DAPPL (digital affinity profiling via proximity ligation, sequencing); 10 mM Tris-HCl pH 7.5, 50 mM NaCl, 1 mM DTT, 4% glycerol, room temperature, 30 min; GST-TFs on glutathione beads, 16-mer random dsDNA library, 0.1% formaldehyde crosslink after washing; high values mean tight binding
# ERG = target: T1, ERG (Homo sapiens, UniProt P11308 1-479); details: protein: recombinant; tags: N-terminal GST; dsDNA, one strand shown
# T1 sequence: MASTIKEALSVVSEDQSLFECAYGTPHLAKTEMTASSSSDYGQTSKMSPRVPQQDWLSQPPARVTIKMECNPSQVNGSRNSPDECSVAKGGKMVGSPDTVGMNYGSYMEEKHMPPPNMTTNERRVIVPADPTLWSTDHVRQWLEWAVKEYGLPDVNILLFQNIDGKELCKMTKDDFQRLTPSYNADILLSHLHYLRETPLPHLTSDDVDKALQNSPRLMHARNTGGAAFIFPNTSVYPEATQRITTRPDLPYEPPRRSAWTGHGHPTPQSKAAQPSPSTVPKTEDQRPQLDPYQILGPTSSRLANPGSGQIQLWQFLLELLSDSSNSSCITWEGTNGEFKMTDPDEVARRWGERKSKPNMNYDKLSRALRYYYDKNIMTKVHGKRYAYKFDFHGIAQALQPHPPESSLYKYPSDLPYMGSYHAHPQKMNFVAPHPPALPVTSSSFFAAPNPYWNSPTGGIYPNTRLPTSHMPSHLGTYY
# How it was run: (§1)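 Yeast served to express human transcription factors as GST fusions, which were then captured on glutathione beads and labelled with DNA barcodes. Pooled with a tag-only sample, they were incubated with 200 nmole of a 16-mer random double-stranded DNA library for 30 min at room temperature in Tris/NaCl/DTT/glycerol buffer, washed, crosslinked with 0.1% formaldehyde, ligated by proximity, amplified by PCR and sequenced. Dividing each hexamer's read frequency for a factor by its frequency for the tag-only sample gives the binding signal.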
# ELF1 = ELF1 (Homo sapiens, UniProt P32519 1-619); details: protein: recombinant; tags: N-terminal GST; dsDNA, one strand shown
# Chain of ELF1 (P32519 whole entry): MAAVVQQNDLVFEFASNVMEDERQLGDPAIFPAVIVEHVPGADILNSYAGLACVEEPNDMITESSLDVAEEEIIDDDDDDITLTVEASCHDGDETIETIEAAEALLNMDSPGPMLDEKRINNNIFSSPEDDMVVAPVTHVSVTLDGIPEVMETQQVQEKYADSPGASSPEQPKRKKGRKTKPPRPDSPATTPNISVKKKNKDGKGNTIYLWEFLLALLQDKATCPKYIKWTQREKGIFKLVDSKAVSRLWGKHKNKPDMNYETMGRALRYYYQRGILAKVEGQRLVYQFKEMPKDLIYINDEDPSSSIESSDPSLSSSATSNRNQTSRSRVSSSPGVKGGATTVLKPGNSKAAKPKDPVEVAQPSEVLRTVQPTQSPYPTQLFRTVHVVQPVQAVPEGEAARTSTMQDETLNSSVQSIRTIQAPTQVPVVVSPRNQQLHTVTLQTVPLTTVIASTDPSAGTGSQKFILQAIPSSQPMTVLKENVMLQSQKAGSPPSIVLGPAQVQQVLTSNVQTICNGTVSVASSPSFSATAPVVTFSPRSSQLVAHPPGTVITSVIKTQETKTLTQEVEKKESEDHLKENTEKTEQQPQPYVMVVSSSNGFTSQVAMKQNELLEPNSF
# How it was run: as §1
# EHF = target: T2, EHF (Homo sapiens, UniProt Q9NZC4 1-300); details: protein: recombinant; tags: N-terminal GST; dsDNA, one strand shown
# T2 sequence: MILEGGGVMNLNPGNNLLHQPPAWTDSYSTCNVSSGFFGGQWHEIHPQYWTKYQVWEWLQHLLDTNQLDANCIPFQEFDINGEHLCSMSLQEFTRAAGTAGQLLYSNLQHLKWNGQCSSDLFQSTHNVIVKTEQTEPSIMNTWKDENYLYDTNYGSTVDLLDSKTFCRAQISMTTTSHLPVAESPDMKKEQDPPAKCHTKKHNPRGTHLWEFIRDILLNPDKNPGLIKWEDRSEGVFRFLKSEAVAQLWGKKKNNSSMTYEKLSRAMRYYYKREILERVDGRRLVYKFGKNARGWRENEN
# How it was run: as §1
# FEV = target: T3, FEV (Homo sapiens, UniProt Q99581 1-238); details: protein: recombinant; tags: N-terminal GST; dsDNA, one strand shown
# T3 sequence: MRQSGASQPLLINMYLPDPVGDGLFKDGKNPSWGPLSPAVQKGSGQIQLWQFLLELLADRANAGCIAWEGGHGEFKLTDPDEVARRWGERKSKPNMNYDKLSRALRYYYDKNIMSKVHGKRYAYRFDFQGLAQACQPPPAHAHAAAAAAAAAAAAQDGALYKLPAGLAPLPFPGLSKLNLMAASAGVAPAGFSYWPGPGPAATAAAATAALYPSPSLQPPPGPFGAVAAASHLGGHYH
# How it was run: as §1
# HSF1 = HSF1 (Homo sapiens, UniProt Q00613 1-529); details: protein: recombinant; tags: N-terminal GST; chain copies: 3; dsDNA, one strand shown
# Chain of HSF1 (Q00613 whole entry): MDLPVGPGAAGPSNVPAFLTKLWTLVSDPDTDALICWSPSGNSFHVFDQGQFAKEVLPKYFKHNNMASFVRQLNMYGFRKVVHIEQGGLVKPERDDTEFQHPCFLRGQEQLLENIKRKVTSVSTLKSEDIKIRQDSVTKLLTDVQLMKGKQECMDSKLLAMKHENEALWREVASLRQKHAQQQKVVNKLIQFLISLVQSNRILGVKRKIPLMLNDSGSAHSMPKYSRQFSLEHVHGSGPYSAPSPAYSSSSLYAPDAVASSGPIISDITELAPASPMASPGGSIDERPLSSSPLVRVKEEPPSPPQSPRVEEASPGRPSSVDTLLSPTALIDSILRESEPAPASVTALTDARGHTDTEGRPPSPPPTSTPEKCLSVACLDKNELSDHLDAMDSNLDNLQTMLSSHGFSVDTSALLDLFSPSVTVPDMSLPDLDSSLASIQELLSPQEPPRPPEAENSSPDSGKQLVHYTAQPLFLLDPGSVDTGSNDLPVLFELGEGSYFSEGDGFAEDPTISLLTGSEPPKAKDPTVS
# How it was run: as §1
# ELF4 = ELF4 (Homo sapiens, UniProt Q99607 1-663); details: protein: recombinant; tags: N-terminal GST; dsDNA, one strand shown
# Chain of ELF4 (Q99607 whole entry): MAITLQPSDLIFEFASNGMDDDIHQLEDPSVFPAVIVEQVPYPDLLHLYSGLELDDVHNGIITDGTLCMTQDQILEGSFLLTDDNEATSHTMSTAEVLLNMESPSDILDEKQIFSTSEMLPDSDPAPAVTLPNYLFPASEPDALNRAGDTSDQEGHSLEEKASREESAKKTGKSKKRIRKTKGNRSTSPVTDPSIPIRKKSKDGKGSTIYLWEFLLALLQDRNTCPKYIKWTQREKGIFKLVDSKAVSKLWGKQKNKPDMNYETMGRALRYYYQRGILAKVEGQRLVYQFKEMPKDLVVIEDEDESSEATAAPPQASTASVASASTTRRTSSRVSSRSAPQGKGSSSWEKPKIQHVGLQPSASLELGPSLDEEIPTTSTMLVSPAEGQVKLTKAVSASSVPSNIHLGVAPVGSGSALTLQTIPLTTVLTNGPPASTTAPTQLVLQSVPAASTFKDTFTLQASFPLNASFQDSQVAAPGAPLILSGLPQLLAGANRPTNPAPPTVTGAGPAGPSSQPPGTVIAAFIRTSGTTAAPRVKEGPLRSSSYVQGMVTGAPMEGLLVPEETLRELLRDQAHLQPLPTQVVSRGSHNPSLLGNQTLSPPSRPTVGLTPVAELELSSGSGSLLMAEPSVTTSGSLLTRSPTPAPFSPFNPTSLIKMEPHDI
# How it was run: as §1
# ELK4 = target: T4, ELK4 (Homo sapiens, UniProt P28324-2 1-405); details: protein: recombinant; tags: N-terminal GST; dsDNA, one strand shown
# T4 sequence: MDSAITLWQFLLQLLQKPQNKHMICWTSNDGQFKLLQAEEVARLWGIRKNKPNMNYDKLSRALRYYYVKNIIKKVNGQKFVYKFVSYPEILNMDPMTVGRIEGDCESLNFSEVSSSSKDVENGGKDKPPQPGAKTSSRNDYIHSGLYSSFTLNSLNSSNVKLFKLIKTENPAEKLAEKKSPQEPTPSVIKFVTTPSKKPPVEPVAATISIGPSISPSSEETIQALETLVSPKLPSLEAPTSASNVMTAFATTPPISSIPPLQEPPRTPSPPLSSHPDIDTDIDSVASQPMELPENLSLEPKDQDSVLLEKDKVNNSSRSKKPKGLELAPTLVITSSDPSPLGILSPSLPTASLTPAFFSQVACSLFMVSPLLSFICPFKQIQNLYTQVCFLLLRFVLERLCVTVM
# How it was run: as §1
# ETV2 = target: T5, ETV2 (Homo sapiens, UniProt O00321 1-342); details: protein: recombinant; tags: N-terminal GST; dsDNA, one strand shown
# T5 sequence: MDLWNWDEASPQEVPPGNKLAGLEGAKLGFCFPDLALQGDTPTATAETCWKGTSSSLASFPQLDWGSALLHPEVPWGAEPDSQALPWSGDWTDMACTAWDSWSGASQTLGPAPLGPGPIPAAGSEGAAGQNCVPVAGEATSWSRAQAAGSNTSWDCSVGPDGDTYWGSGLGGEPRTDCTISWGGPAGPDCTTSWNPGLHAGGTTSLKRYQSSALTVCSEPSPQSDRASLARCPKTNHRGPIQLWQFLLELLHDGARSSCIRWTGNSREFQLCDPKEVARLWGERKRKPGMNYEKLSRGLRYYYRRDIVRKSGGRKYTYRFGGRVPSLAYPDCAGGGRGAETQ
# How it was run: as §1
# CRX = CRX (Homo sapiens, UniProt O43186 1-299); details: protein: recombinant; tags: N-terminal GST; dsDNA, one strand shown
# Chain of CRX (O43186 whole entry): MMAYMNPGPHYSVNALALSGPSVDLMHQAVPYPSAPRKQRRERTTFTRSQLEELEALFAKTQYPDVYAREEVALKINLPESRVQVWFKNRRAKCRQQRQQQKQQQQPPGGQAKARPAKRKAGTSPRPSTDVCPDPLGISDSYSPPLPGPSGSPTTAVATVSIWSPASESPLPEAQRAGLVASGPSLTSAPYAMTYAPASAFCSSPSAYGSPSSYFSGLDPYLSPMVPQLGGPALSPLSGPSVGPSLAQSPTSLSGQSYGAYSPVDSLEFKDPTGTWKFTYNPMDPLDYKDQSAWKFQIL
# How it was run: as §1
# ETV1 = ETV1 (Homo sapiens, UniProt P50549 1-477); details: protein: recombinant; tags: N-terminal GST; dsDNA, one strand shown
# Chain of ETV1 (P50549 whole entry): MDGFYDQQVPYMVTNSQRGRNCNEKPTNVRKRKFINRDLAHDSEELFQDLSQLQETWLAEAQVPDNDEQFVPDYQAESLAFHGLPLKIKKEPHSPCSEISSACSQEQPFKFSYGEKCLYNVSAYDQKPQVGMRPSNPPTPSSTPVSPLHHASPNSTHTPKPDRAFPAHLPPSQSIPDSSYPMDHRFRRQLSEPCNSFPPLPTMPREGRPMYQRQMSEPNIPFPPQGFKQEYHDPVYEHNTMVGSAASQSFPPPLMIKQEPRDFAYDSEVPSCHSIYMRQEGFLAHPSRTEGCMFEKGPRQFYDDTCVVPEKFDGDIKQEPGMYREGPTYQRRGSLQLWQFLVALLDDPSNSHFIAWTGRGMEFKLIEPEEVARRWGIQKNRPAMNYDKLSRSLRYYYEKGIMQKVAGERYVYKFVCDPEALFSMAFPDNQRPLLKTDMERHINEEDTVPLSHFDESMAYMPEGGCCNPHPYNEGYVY
# How it was run: as §1
# ETV3L = target: T6, ETV3L (Homo sapiens, UniProt Q6ZN32 1-361); details: protein: recombinant; tags: N-terminal GST; dsDNA, one strand shown
# T6 sequence: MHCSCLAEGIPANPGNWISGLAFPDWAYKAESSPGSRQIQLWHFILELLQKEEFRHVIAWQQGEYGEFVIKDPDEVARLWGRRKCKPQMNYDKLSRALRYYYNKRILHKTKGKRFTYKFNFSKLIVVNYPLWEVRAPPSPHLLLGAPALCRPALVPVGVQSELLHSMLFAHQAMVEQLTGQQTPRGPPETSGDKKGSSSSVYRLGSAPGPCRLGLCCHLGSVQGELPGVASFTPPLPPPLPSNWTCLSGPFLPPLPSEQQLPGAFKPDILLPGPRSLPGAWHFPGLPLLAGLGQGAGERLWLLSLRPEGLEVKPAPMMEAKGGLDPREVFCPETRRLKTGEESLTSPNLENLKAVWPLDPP
# How it was run: as §1
# ETS2 = target: T7, ETS2 (Homo sapiens, UniProt P15036 1-469); details: protein: recombinant; tags: N-terminal GST; dsDNA, one strand shown
# T7 sequence: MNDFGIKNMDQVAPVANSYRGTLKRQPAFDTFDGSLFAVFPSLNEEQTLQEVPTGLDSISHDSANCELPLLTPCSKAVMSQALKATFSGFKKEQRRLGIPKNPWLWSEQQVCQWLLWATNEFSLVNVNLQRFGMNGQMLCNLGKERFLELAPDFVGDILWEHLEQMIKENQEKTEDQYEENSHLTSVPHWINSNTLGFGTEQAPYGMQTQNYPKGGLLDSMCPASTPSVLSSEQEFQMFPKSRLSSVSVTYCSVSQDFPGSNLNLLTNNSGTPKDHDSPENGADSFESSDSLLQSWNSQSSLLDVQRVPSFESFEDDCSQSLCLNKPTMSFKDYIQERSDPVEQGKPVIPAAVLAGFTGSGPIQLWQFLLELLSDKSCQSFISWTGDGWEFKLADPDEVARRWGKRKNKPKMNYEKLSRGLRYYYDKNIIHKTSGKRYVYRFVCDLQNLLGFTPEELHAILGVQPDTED
# How it was run: as §1
# SPDEF = target: T8, SPDEF (Homo sapiens, UniProt O95238 1-335); details: protein: recombinant; tags: N-terminal GST; dsDNA, one strand shown
# T8 sequence: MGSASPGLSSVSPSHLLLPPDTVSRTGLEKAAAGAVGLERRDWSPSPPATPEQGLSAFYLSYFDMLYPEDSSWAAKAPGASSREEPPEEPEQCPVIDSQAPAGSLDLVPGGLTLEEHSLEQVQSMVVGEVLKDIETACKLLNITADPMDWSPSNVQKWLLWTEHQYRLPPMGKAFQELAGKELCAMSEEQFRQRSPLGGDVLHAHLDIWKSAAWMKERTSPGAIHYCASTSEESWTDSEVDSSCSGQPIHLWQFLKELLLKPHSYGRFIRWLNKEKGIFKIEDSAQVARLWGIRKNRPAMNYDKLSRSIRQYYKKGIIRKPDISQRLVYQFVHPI
# How it was run: as §1
# ETV7 = target: T9, ETV7 (Homo sapiens, UniProt Q9Y603 1-341); details: protein: recombinant; tags: N-terminal GST; dsDNA, one strand shown
# T9 sequence: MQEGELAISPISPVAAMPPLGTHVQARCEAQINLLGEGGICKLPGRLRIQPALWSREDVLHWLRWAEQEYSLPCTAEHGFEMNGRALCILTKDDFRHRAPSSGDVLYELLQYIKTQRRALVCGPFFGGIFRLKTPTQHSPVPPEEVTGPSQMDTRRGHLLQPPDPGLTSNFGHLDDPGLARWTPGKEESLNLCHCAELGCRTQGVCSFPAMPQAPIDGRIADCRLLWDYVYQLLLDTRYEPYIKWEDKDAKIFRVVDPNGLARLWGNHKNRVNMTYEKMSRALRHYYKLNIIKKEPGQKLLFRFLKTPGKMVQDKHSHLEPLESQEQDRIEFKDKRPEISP
# How it was run: as §1
# ETV3 = target: T10, ETV3 (Homo sapiens, UniProt P41162-2 1-143); details: protein: recombinant; tags: N-terminal GST; dsDNA, one strand shown
# T10 sequence: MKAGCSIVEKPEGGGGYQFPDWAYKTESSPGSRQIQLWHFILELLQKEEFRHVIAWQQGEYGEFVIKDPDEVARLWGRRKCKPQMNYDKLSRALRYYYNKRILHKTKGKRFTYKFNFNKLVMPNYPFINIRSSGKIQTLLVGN
# How it was run: as §1
# ETV6 = ETV6 (Homo sapiens, UniProt P41212 1-452); details: protein: recombinant; tags: N-terminal GST; dsDNA, one strand shown
# Chain of ETV6 (P41212 whole entry): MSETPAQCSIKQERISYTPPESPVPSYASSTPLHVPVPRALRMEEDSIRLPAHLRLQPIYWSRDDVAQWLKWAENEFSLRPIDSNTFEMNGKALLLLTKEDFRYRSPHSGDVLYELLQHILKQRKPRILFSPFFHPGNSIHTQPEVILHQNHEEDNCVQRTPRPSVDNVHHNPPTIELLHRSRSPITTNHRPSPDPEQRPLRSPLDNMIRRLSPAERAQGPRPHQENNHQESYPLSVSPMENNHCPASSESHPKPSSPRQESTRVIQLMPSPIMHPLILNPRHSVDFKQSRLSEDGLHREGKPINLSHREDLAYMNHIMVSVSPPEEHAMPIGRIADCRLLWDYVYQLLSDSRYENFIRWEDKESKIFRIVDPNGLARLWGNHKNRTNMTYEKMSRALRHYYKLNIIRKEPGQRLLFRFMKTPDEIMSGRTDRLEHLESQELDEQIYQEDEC
# How it was run: as §1
sequence,measurement,setting,value
ATTAGT,binding signal,ERG,"1.01 fold enrichment (6-mer frequency, TF over GST control)"
same,binding signal,ELF1,"1.03 fold enrichment (6-mer frequency, TF over GST control)"
same,binding signal,EHF,"1 fold enrichment (6-mer frequency, TF over GST control)"
same,binding signal,FEV,"1.01 fold enrichment (6-mer frequency, TF over GST control)"
same,binding signal,HSF1,"1.69 fold enrichment (6-mer frequency, TF over GST control)"
same,binding signal,ELF4,"1.06 fold enrichment (6-mer frequency, TF over GST control)"
same,binding signal,ELK4,"1.2 fold enrichment (6-mer frequency, TF over GST control)"
same,binding signal,ETV2,"1.12 fold enrichment (6-mer frequency, TF over GST control)"
same,binding signal,CRX,"2.44 fold enrichment (6-mer frequency, TF over GST control)"
same,binding signal,ETV1,"1.03 fold enrichment (6-mer frequency, TF over GST control)"
same,binding signal,ETV3L,"1.03 fold enrichment (6-mer frequency, TF over GST control)"
same,binding signal,ETS2,"1.01 fold enrichment (6-mer frequency, TF over GST control)"
same,binding signal,SPDEF,"1.06 fold enrichment (6-mer frequency, TF over GST control)"
same,binding signal,ETV7,"1.08 fold enrichment (6-mer frequency, TF over GST control)"
same,binding signal,ETV3,"1.01 fold enrichment (6-mer frequency, TF over GST control)"
same,binding signal,ETV6,"1.01 fold enrichment (6-mer frequency, TF over GST control)"
